EPAC1 antagonist: qHTS for Antagonist of cAMP-regulated guanine nucleotide exchange factor 3 (EPAC1): primary screen. Rap guanine nucleotide exchange factor 3 (Homo sapiens), O95398. EPAC1 GEF assay, Rap1b-BODIPY-GDP exchange fluorescence. Potency, µM (titrated, usually from 115 µM), usual class: inhibitors. 0.14% of 360,000 active. AID 720709, 2013; also: nearly all actives have a fitted effect of over 50% in size
EPAC2 antag: qHTS for Antagonist of cAMP-regulated guanine nucleotide exchange factor 2 (EPAC2): primary screen. EPAC2 GEF exchange of Rap1B-BODIPY-GDP, fluorescence. 0.18% of 360,000 active. Rap guanine nucleotide exchange factor 4 (Homo sapiens), Q8WZA2. Potency, µM (top dose mostly 114 µM), actives largely listed as inhibitors; also: nearly all actives have a fitted effect of over 45% in size
Target sequence (Q8WZA2 whole entry, looked up): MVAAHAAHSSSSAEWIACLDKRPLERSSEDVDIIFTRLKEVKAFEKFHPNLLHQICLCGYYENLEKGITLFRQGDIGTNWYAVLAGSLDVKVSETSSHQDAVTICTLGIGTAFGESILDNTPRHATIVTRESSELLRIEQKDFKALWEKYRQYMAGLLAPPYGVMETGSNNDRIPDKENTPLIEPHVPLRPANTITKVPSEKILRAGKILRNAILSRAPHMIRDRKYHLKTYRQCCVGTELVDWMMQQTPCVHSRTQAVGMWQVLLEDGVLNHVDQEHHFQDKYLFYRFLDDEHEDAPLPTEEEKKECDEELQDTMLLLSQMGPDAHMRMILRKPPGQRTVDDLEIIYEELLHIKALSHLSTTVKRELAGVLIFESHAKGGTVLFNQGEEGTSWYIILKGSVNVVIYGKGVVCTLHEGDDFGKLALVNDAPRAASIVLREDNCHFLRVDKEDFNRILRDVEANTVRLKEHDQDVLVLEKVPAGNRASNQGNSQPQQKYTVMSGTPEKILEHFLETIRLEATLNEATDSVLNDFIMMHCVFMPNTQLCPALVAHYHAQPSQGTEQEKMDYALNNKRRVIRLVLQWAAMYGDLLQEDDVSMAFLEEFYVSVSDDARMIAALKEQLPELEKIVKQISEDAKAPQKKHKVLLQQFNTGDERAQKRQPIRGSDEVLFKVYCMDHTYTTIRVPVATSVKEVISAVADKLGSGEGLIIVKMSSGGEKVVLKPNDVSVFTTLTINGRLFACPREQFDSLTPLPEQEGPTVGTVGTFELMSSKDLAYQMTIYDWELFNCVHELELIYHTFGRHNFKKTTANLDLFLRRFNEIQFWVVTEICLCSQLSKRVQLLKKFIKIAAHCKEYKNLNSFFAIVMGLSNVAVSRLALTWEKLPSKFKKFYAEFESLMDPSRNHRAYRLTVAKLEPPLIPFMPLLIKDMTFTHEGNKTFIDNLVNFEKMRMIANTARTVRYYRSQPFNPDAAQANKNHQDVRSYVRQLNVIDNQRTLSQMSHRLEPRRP
EPAC2 agonist: qHTS for Agonist of cAMP-regulated guanine nucleotide exchange factor 4 (EPAC2): primary screen; EPAC2 activation, biochemical qHTS; response scale: 100% = 6.5 mM cAMP response; 0.079% of 360,000 active; Rap guanine nucleotide exchange factor 4 (Homo sapiens), Q8WZA2; Potency, µM (doses to about 154 µM), most hits filed as activators; also: nearly all actives have a fitted effect of over 50% in size
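Nucleotide exchange monitored as fluorescence drop when BODIPY-GDP leaves Rap1B. Reaction: 100 nM EPAC2, 250 nM RAP1B-BODIPY-GDP, 50 uM GDP, room temperature, kinetic read over 30 min. Activity expressed relative to 6.5 mM cAMP.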
EPAC1 agonist: qHTS for Agonist of cAMP-regulated guanine nucleotide exchange factor 3 (EPAC1): primary screen | Potency, µM (titrated, usually from 154 µM), most hits filed as activators | EPAC1 agonist qHTS, biochemical assay; response scale: 100% = response to 6.5 mM cAMP | 0.073% of 360,000 active; also: nearly all actives have a fitted effect of over 60% in size
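Nucleotide exchange by EPAC1 (100 nM) on Rap1B–BODIPY-GDP (250 nM) in the presence of 50 uM GDP is tracked fluorescently at 480/540 nm over 30 min. Signals are normalized to a 6.5 mM cAMP control.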
USP1 inh: Inhibitors of USP1/UAF1: Primary Screen | Ubiquitin carboxyl-terminal hydrolase 1 (Homo sapiens), O94782 | recombinant USP1/UAF1, Ub-Rhodamine cleavage fluorescence | Potency, µM (highest dose often 57.1 µM), hits mostly inhibitors | 0.23% of 390,000 active | AID 743255, 2014; also: nearly all actives have a fitted effect of over 60% in size
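USP1/UAF1 complex at 1 nM was preincubated with compound for 15 min at room temperature, then Ub-Rho substrate (150nM final) was added. Fluorescence (480/540 nm) was read kinetically, 6 reads every 60 seconds.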
Numbers stand for hits. Shown are actives, neighbours in structure and some others; about 0.49% of the full set was active somewhere. Calls follow the shape of the dose curve; as a rule, active = well fitted curve in the direction sought with a large enough effect; inconclusive = small, poorly fitted or top-dose-only effect, or another doubt; inactive = no such curve, though single readings can be large; an effect the other way counts as inactive or inconclusive.

How did C[C@H]1COC(=O)[C@@H](Cc2ccc(F)cc2)CC/C=C/C[C@H](CC(=O)N(CCO)Cc2ccccc2)C(=O)N1 do in these assays?
EPAC1 antagonist: inactive; EPAC2 antag: inactive; EPAC2 agonist: inactive; EPAC1 agonist: inactive; USP1 inh: inactive

How did COc1ccc(N2C(=O)NC(=O)/C(=C\c3ccc([N+](=O)[O-])s3)C2=O)cc1 do in these assays?
EPAC1 antagonist: inconclusive; EPAC2 antag: inactive; EPAC2 agonist: inactive; EPAC1 agonist: inactive; USP1 inh: 16µM

How did CC1CCCN(c2ccc(C(=O)N3CCC4(CC3)OCCO4)cc2[N+](=O)[O-])C1 (stereo unspecified) do in these assays?
EPAC1 antagonist: inactive; EPAC2 antag: inactive; EPAC2 agonist: inactive; EPAC1 agonist: inactive; USP1 inh: inactive

Results for COc1ccc(CN2C(=O)NC(=O)/C(=C\c3ccco3)C2=O)cc1 ?
EPAC1 antagonist: 50µM; EPAC2 antag: inactive; EPAC2 agonist: inactive; EPAC1 agonist: inactive; USP1 inh: inconclusive

What do the screens show for `Cc1ccc(/C=C2\C(=O)NC(=S)N(c3ccccc3F)C2=O)s1`?
EPAC1 antagonist: inconclusive; EPAC2 antag: inactive; EPAC2 agonist: inactive; EPAC1 agonist: inactive; USP1 inh: inactive

Results for Cc1cc(C)cc(N2C(=O)NC(=O)/C(=C\c3cccn3-c3ccccc3)C2=O)c1 ?
EPAC1 antagonist: inactive; EPAC2 antag: inactive; EPAC2 agonist: inactive; EPAC1 agonist: inactive; USP1 inh: inactive

What do the screens show for `COc1cccc(NP(=O)(Oc2ccc(Cl)cc2)Oc2ccc(Cl)cc2)c1`?
EPAC1 antagonist: inactive; EPAC2 antag: inactive; EPAC2 agonist: inactive; EPAC1 agonist: inactive; USP1 inh: inactive

How did O=C1NC(=O)N(Cc2ccc(F)cc2)C(=O)/C1=C\c1ccc([N+](=O)[O-])s1 do in these assays?
EPAC1 antagonist: 20µM; EPAC2 antag: inactive; EPAC2 agonist: inactive; EPAC1 agonist: inactive; USP1 inh: 28µM

How did COCCCn1c(N)c(C(=O)NCCC(C)C)c2nc3ccccc3nc21 do in these assays?
EPAC1 antagonist: 50.1µM; EPAC2 antag: inconclusive; EPAC2 agonist: inactive; EPAC1 agonist: inactive; USP1 inh: 22.4µM

What do the screens show for `CC(C)[C@@]1(NC(=O)[C@@H]2C[C@@H]3c4cccc5[nH]cc(c45)C[C@H]3N(C)C2)O[C@@]2(O)[C@@H]3CCCN3C(=O)[C@H](Cc3ccccc3)N2C1=O`?
EPAC1 antagonist: inactive; EPAC2 antag: inactive; EPAC2 agonist: inactive; EPAC1 agonist: inactive; USP1 inh: inactive

What do the screens show for `O=c1c2ccccc2nc(/C=C/c2ccccc2O)n1-c1ccc(Br)cc1`?
USP1 inh: inactive

What do the screens show for `COC(=O)[C@@]1(C#N)[C@@H]2C=CC(C(C)=O)=CN2[C@@H](C(N)=O)[C@@H]1c1ccc(F)cc1`?
EPAC1 antagonist: inactive; EPAC2 antag: inactive; EPAC2 agonist: inconclusive; EPAC1 agonist: inactive; USP1 inh: 28µM

What do the screens show for `O=C1NC(=S)N(c2ccccc2)C(=O)/C1=C/c1ccco1`?
EPAC1 antagonist: 20µM; EPAC2 antag: inactive; EPAC2 agonist: inactive; EPAC1 agonist: inactive; USP1 inh: inconclusive

Results for Cc1ccc(-c2[nH]c(=S)[nH]c(=O)c2C#N)cc1 ?
EPAC1 antagonist: inconclusive; EPAC2 antag: inactive; EPAC2 agonist: inactive; EPAC1 agonist: inactive; USP1 inh: inactive

How did Cc1cc(C(C#N)c2ccc(Cl)cc2)c(Cl)cc1NC(=O)c1cc(I)cc(I)c1O (stereo unspecified) do in these assays?
EPAC1 antagonist: inconclusive; EPAC2 antag: 50.1µM; EPAC2 agonist: inactive; EPAC1 agonist: inactive; USP1 inh: inconclusive

How did CC1=NCCc2c1[nH]c1cc(O)ccc21 do in these assays?
EPAC1 antagonist: inactive; EPAC2 antag: inactive; EPAC2 agonist: 100µM; EPAC1 agonist: 112µM; USP1 inh: 25µM

How did CCOC(=O)c1cc(CC)sc1/N=C/C1C(=O)NC(=S)NC1=O do in these assays?
EPAC1 antagonist: inactive; EPAC2 antag: inactive; EPAC2 agonist: 89µM; EPAC1 agonist: inactive; USP1 inh: inconclusive

Results for O=C1C=CC(=O)C2C1C1(Cl)C(Cl)=C(Cl)C2(Cl)C1(Cl)Cl (stereo unspecified) ?
EPAC1 antagonist: inactive; EPAC2 antag: 56µM; EPAC2 agonist: inactive; EPAC1 agonist: inactive; USP1 inh: inactive

What do the screens show for `O=C(OC1CCN(CCCl)CC1)C(c1ccccc1)c1ccccc1`?
EPAC1 antagonist: inactive; EPAC2 antag: 13µM; EPAC2 agonist: inactive; EPAC1 agonist: inactive; USP1 inh: inactive

Results for CCOC(=O)c1c(N)n(Cc2ccco2)c2nc3ccccc3nc12 ?
EPAC1 antagonist: inactive; EPAC2 antag: inactive; EPAC2 agonist: inactive; EPAC1 agonist: inactive; USP1 inh: inactive

What do the screens show for `FC(F)(F)c1cccc(CC2CN(Cc3ccccc3)Cc3ccccc3N2c2cc(Cl)cc(Cl)c2)c1` (stereo unspecified)?
EPAC1 antagonist: inactive; EPAC2 antag: inactive; EPAC2 agonist: inactive; EPAC1 agonist: inactive; USP1 inh: inactive

Results for C[N+]1(C)[C@@H]2CC[C@H]1CC(OC(=O)C(c1ccccc1)c1ccccc1)C2 (stereo partly specified) ?
EPAC1 antagonist: inactive; EPAC2 antag: inactive; EPAC2 agonist: inactive; EPAC1 agonist: inactive; USP1 inh: inactive

What do the screens show for `Cc1ccccc1-n1nc(C)c2c1NC(=O)CSC2c1ccccc1C(F)(F)F` (stereo unspecified)?
USP1 inh: inactive

How did Cc1ccccc1N1C(=O)NC(=O)/C(=C\c2ccc3c(c2)CCCN3Cc2ccccc2)C1=O do in these assays?
EPAC1 antagonist: 35µM; EPAC2 antag: inactive; EPAC2 agonist: inactive; EPAC1 agonist: inactive; USP1 inh: inconclusive

Results for COc1ccccc1NC(=O)Oc1cccc(OC(=O)c2ccccc2)c1 ?
EPAC1 antagonist: inactive; EPAC2 antag: inactive; EPAC2 agonist: inactive; EPAC1 agonist: inactive; USP1 inh: inconclusive

Assay outcomes deposited in PubChem BioAssay by National Center for Advancing Translational Sciences (NCATS).
